Test results from PubChem BioAssay AID588591 (National Center for Advancing Translational Sciences (NCATS), 2011).
In all, about 390,000 compounds went through this assay and about 4,700 (1.2%) were called active. Not shown: some 4% with an inconclusive outcome. The call rests on the fitted dose curve; in most records, active means well fitted inhibition curve with a large enough effect; inconclusive means small, poorly fitted or top-dose-only effect, or another doubt; inactive means no such curve, though single readings can be large or run the other way. The entries come from a sample that favours actives as a whole.

biological target: DNA polymerase eta (Homo sapiens) (UniProt Q9Y253); assay: qHTS for Inhibitors of Polymerase Eta; settings: recombinant Pol eta, fluorescent DNA replication assay; series mostly up to 114 µM
Sequence (Q9Y253 whole entry, looked up): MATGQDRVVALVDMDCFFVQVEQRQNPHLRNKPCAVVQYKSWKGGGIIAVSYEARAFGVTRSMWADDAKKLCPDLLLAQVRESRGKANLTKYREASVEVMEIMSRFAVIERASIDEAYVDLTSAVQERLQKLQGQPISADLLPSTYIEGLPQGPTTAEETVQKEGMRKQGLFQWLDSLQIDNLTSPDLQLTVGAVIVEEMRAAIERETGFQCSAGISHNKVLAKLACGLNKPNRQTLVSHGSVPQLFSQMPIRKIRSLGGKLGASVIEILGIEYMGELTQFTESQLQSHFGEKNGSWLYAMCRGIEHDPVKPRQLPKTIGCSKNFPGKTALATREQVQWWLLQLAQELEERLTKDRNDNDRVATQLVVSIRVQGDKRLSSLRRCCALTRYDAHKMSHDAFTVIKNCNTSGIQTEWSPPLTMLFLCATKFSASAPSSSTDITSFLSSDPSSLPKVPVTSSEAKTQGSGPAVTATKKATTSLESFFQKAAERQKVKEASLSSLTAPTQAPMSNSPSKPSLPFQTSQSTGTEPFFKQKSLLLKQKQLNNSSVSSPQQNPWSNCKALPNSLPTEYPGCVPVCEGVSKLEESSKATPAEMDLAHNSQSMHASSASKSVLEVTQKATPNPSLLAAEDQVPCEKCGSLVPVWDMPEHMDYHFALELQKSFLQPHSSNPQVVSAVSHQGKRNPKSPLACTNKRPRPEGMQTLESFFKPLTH
Outline: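 Pol eta at 10 nM preincubated with compounds 15 min at room temperature; reaction started with fluorescent substrate (50 nM final) and read kinetically at 0 and 10 min.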
Potency means the concentration at half of the fitted maximal effect.

Potency, active:
COC(=O)C1=C(C)NC2=C(C(=O)c3ccccc32)C1c1ccc(-c2ccc(C(=O)O)cc2)o1 (stereo not given) 31.6 µM
COC(=O)c1ccc(COc2ccc(/C=C/C(=O)c3ccc(OC)c(CSCC(=O)O)c3)cc2OC)cc1 20 µM
Cc1ccc(OCCSc2nc(-c3cccs3)nc3cc(=O)[nH]n23)cc1Cl 79.4 µM
Cc1cccc(NC(=O)C2CC(=O)OC23CCCC3)c1 (stereo not given) 25.1 µM
O=C(c1ccc(CS(=O)(=O)c2ccccc2)o1)N1CCN(c2ccccc2)CC1 50.1 µM
O=C(CN1C(=O)c2cccc3cccc1c23)Nc1ccccc1 50.1 µM
O=C(COC(=O)c1ccc([N+](=O)[O-])o1)NC12CC3CC(CC(C3)C1)C2 79.4 µM
O=C(COC(=O)CCC(=O)c1cccs1)NCc1ccco1 7.08 µM
COc1cc(/C=C2/C(=O)NN(c3ccc(F)cc3)C2=O)cc([N+](=O)[O-])c1O 44.7 µM
O=C(CCc1nnc2ccc(NCc3ccco3)nn12)Nc1cc(F)ccc1F 50.1 µM
CCC(=O)N1c2ccc(S(=O)(=O)NCc3ccco3)cc2CC1C (stereo not given) 56.2 µM
Cc1cc(C)cc(Oc2c(C(F)(F)F)oc3cc(OCC(=O)O)ccc3c2=O)c1 35.5 µM
N#Cc1c(-c2cccs2)nc(SCC(=O)c2ccc(Br)cc2)[nH]c1=O 35.5 µM

Potency, inactive:
CCOC(=O)c1c(S(=O)(=O)N2CCCC(C(=O)NCc3cccc(C)c3)C2)c(C)n(C)c1C (stereo not given)
CCC(=O)N1CCc2cc(S(=O)(=O)NCCC(=O)Nc3cccc(C)c3C)ccc21
CN(c1ccccc1)S(=O)(=O)c1ccc(Cl)c(C(=O)OCC(=O)N2CCOCC2)c1
Cc1nn(Cc2ccc(F)cc2)c(C)c1NC(=O)c1cc(CC(C)C)on1
Cc1ccc(-c2nn(CCC(=O)Nc3ccc(OC(F)(F)F)cc3)c(=O)c3ccccc23)cc1
C[C@@H]1O[C@@H](OC[C@H]2O[C@@H](Oc3c(-c4ccc(O)cc4)oc4cc(O)cc(O)c4c3=O)[C@H](O)[C@@H](O)[C@@H]2O)[C@H](O)[C@H](O)[C@H]1O
O=C(CSc1oc(-c2ccccc2)nc1S(=O)(=O)c1ccc(Br)cc1)NC1CCCCC1
O=C(N/N=C/c1ccc(OCC2COCCO2)cc1)c1ccc(Br)cc1 (stereo not given)
Fc1ccc(Nc2nc(SCc3ccccc3Cl)nc3ccccc23)cc1
Cc1ccc(NC(=O)c2ccc3[nH]c(C)cc(=O)c3c2)c(C)c1
CC(=O)c1sc(N2C(=O)c3oc4ccccc4c(=O)c3C2c2ccc(C)cc2)nc1C (stereo not given)
Cc1cc(C)c(NC(=O)CCc2c(C)nc3c(c(C)nn3C(C)(C)C)c2C)c(C)c1
COc1ccc(Nc2ncc(C(=O)Nc3cc(C)ccc3OC)c3ccccc23)cc1
Cc1ccccc1NC(=O)c1ccc(COc2ccc3c(C)cc(=O)oc3c2)cc1
CCOc1ccc(-c2nonc2NC(=O)c2oc3ccc(C)cc3c2C)cc1OCC
Cc1ccc2oc3c(c(=O)c2c1)C(c1ccc([N+](=O)[O-])cc1)N(CCCN1CCOCC1)C3=O (stereo not given)
COc1cc(O)c2c(=O)c3c(O)c(O)ccc3oc2c1OC
CN(C)C(CNC(=O)CCCOc1ccccc1)c1ccco1 (stereo not given)
CC1CCCN(c2csc3ccc(F)cc3c2=O)C1 (stereo not given)
COc1ccc(CNC(=O)c2cc3c(s2)-c2ccccc2OC3)cc1
CC(=O)c1c(C)[nH]c(C(=O)COc2ccc3c(C)cc(=O)oc3c2)c1C
COc1ccccc1Cc1nc2ccccc2nc1SCC(=O)N1CCCc2ccccc21
CC(=O)Nc1ccc(S(=O)(=O)Nc2ccc(-c3ccc4nnc(C)n4n3)cc2)cc1
Cc1cccc(NC(=O)CSc2nc3c(oc4ccccc43)c(=O)n2-c2ccc(F)cc2)c1
O=C(COC(=O)c1ccccc1C(=O)N1CCN(c2ccccc2)CC1)NCc1ccccc1
CC1=C(C(=O)OCc2ccc(C)cc2)C(c2c(Cl)cccc2Cl)CC(=O)N1 (stereo not given)
C=CC1C(OC2OC(CO)C(O)C(O)C2O)OC=C(C(=O)OC)C1CC1CC(=O)CC(CC(=O)CCc2ccc(O)cc2)O1 (stereo not given)
CCCn1c(NCc2ccc(N(CC)CC)cc2)nc2ccccc21
Cc1noc(NS(=O)(=O)c2ccc(NC(=O)c3oc4ccc(F)cc4c3C)cc2)c1C
Cc1ccc(Cn2c(=O)n(Cc3nc(-c4ccccc4)no3)c(=O)c3cc4c(cc32)OCO4)cc1
O=C(O)CSCc1ccc(C(=O)O)o1
Cc1ccc(S(=O)(=O)NCc2nc3nc(C)cc(C)n3n2)cc1
CCOc1ccc(S(=O)(=O)N2CCC(C(=O)NCc3ccccn3)CC2)cc1Cl
CCOC(=O)c1cccc(NC(=O)Cn2cnc3nc4c(cc3c2=O)CCCC4)c1
Cc1ccc(S(=O)(=O)c2nc(-c3cccs3)oc2N2CCCCC2)cc1
Cc1cc(C)n2nc(SCC(=O)NC(=O)NCc3ccco3)nc2n1
COc1ccccc1C(=O)OCC(=O)NCCNC(=O)COC(=O)c1ccccc1OC
O=C(Nc1ccc(-c2ccc3nncn3n2)cc1)C1CCCCC1
CC(=O)Nc1cc(C(=O)NCc2ccc(F)cc2)ccc1Sc1ccc(F)cc1
CCc1ccc(S(=O)(=O)Nc2cc3c(C(=O)OCc4ccccc4)c(C)oc3c3ccccc23)cc1
COc1cc(NC(=O)c2cc(C3CC3)nc3c2c(C)nn3-c2ccccc2)cc(OC)c1
O=C(COC(=O)CSc1ccccc1)Nc1ccc(F)cc1F
Cc1cc(C)c2c(c1)c(C)cc1nnc(SCC(=O)NCc3ccco3)n12
Cc1nc2ccn(Cc3cccnc3)c(=O)c2cc1C(=O)N1CCN(c2ccccc2F)CC1
COc1ccccc1NC(=O)Cn1cnc2ccc(S(=O)(=O)N3CCC(C)CC3)cc2c1=O
Cc1ccc(NC(=O)Cn2cnc3nc4c(cc3c2=O)CCCC4)cc1Cl
CCCn1c2ccccc2c2cnn(CC(=O)N(C)c3ccccc3CC)c(=O)c21
